# Laboratory results reported in PubChem BioAssay.
# Activity calls are given as the source filed them. Unless noted, how the calls were made is not given here.
# What was measured:
# [1] = resazurin metabolic signal in HepG2 cells – cell-based, resazurin fluorescence, 24 h, PK04 Diversity Set, profiling panel (AID 1172); details: HepG2 viability, higher = more signal
# [2] = budding yeast growth changes without added modifier – OD600, strain BY4716, 24 h, basal condition, primary screen (AID 1173); details: S. cerevisiae BY4716 growth, OD600, 24 h; higher = more signal, called active from +8 up or from −8 down
# [3] = viability profiling in MM1S myeloma cells – cell-based, resazurin fluorescence, basal, 24 h, PK04 Diversity Set, profiling panel (AID 1174); details: higher = more signal, called active from +8 up or from −8 down;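 further: MM1S multiple myeloma cell line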
# [4] = target: Dihydroorotate dehydrogenase (quinone), mitochondrial (Plasmodium falciparum (isolate 3D7)) (UniProt Q08210); test: inhibition of P. falciparum DHODH – biochemical, C-terminal His tag, absorbance 600 nm, primary screen (AID 1175); details: PfDHODH enzyme, DCIP absorbance 600 nm; higher = more signal, called active from +8 up or from −8 down;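 further: recombinant parasite enzyme with a five histidine tag at its C terminus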
# Chain of Dihydroorotate dehydrogenase (quinone), mitochondrial (Plasmodium falciparum (isolate 3D7)) (Q08210 whole entry, looked up): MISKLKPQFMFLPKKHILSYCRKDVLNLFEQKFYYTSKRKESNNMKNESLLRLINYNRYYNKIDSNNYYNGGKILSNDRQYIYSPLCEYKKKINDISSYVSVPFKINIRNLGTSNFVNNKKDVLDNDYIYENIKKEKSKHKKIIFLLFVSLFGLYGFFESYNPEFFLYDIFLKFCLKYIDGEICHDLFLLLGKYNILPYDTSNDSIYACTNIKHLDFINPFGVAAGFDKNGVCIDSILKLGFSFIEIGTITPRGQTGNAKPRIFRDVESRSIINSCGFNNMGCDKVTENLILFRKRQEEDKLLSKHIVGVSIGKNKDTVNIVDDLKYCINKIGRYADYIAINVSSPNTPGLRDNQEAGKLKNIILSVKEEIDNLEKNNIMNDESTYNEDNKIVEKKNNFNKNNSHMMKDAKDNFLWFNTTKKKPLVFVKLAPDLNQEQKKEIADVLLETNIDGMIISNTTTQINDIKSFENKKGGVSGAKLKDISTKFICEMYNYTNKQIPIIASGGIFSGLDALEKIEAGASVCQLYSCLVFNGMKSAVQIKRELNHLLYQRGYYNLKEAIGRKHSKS
# [5] = inhibition of PAO1 biofilm formation – strain PAO1, LB-PBS medium, absorbance 600 nm, primary screen (AID 1176); details: P. aeruginosa PAO1 growth/biofilm, A600, 12 h; higher = more signal
# [6] = growth modulation of vineyard yeast isolate – strain RM11-1a, OD600, basal, 24 h, primary screen (AID 1177);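 further: cultures grown under basal conditions with no added stressor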; details: S. cerevisiae RM11-1a growth, OD600, 24 h; higher = more signal, called active from +8 up or from −8 down
# [7] = growth of efflux-deficient E. coli DRC39 – strain DRC39, OD650, 24 h, E. coli filamentation inducers, primary screen (AID 1178);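 further: growth measured as culture turbidity by optical density at 650 nm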; details: E. coli DRC39 acrAB, higher = more signal, called active from +8 up or from −8 down
# [8] = growth of efflux-deficient E. coli DRC39 – strain DRC39, OD650, 48 h, E. coli filamentation inducers, primary screen (AID 1179);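 further: screen aims at cell division blockers that make cells filament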; details: E. coli DRC39 delta-acrAB growth, higher = more signal, called active from +8 up or from −8 down
# [9] = viability profiling in RPMI8226 myeloma cells – cell-based, resazurin fluorescence, basal, 24 h, PK04 Diversity Set, profiling panel (AID 1180); details: higher = more signal;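 further: RPMI8826 multiple myeloma cell line at 5000 cells per well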
# [10] = target: E3 ubiquitin-protein ligase XIAP (Homo sapiens) (UniProt P98170); test: small molecules binding XIAP protein – biophysical, small-molecule microarray, fluorescence 635 nm, primary screen (AID 1181); details: higher = more signal;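 further: score merges 667 nm emission and signal to noise over triplicate slides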
# Chain of E3 ubiquitin-protein ligase XIAP (Homo sapiens) (P98170 whole entry, looked up, the tested form may be a part): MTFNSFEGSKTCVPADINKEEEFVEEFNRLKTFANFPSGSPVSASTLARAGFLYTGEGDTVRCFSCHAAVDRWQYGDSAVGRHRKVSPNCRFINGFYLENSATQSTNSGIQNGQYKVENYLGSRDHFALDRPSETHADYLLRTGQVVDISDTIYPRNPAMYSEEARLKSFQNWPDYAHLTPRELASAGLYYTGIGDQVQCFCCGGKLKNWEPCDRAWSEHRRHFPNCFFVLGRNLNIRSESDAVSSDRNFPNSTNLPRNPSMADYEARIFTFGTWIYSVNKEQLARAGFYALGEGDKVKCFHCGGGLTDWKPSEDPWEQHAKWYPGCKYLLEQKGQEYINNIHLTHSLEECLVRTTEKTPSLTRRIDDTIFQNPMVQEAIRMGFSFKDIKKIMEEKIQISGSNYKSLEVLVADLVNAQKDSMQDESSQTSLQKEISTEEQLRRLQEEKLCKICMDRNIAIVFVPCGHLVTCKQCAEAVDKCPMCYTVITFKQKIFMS
# [11] = tested on: XIP peptide (Xip251-270) binding; test: XIP fragment 251-270 binding compounds – biochemical, small-molecule microarray, fluorescence 635/667 nm, 0.1 µg/mL protein, primary screen (AID 1182); details: fluorescent protein binding, 635 nm, higher = more signal, called active from +8 up or from −8 down
# XIP peptide (Xip251-270) = test: compounds binding XIP fragment 251-270 – biochemical, small-molecule microarray, fluorescence 635/667 nm, 0.5 µg/mL protein, primary screen (AID 1183); details: fluorescence 635 nm, higher = more signal
# [12] = blood-stage malaria parasite viability loss – strain 3D7, DAPI fluorescence, 100 nL, primary screen (AID 1184);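 further: parasites grown inside human red blood cells in medium with human serum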; details: P. falciparum 3D7 growth, 3 d, higher = more signal
# [13] = target: Homeobox protein Hox-A13 (Mus musculus) (UniProt Q62424); test: disruptors of Hoxa13 oligonucleotide interaction – biochemical, fluorescence polarization, labeled oligonucleotide, primary screen (AID 1185); details: Hoxa13:DNA binding, 15 min, higher = more signal, called active from +8 up or from −8 down
# Chain of Homeobox protein Hox-A13 (Mus musculus) (Q62424 whole entry, looked up): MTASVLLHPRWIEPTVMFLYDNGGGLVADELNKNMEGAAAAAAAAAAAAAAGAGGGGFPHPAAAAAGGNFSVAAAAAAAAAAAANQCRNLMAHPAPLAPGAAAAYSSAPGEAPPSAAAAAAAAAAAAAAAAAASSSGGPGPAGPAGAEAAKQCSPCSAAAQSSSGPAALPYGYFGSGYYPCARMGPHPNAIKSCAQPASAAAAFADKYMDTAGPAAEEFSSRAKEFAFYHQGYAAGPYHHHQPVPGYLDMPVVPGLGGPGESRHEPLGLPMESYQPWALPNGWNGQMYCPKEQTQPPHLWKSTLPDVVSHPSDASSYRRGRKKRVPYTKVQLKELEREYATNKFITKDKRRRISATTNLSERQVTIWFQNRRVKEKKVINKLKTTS
# [14] = blockers of DNA damage checkpoint Chk1 activation – imaging, HeLa, hydroxyurea, phospho-Chk1 antibody, percent positive cells, primary screen (AID 1186); details: hydroxyurea-induced phospho-Chk1 immunofluorescence imaging, higher = more signal
# [15] = blockers of DNA damage checkpoint Chk1 activation – imaging, HeLa, hydroxyurea, phospho-Chk1 nuclear intensity, primary screen (AID 1187); details: hydroxyurea-induced phospho-Chk1 immunofluorescence imaging, higher = more signal
SMILES,z-score [1],z-score [2],z-score [3],composite z-score [4],z-score [5],z-score [6],z-score [7],z-score [8],z-score [9],composite z-score [10],composite z-score [11],composite z-score (XIP peptide (Xip251-270)),z-score [12],z-score [13],z-score [14],z-score [15]
COCCOC(=O)N1C(=O)[C@@]2(c3cc(C#Cc4ccc(OC)cc4)ccc31)[C@H](c1ccc(O)cc1)N1[C@H](c3ccccc3)[C@H](c3ccccc3)OC(=O)[C@H]1[C@@H]2C(=O)N1CCc2cc(OC)c(OC)cc2C1,0.28,-0.465 (inactive),-0.0918 (inactive),-0.463 (inactive),0.457 (inactive),-0.694 (inactive),-0.232 (inactive),-0.779 (inactive),0.572,-0.197,0.109 (inactive),0.629,-2.17,-1.71 (inactive),0.264 (inactive),0.948 (inactive)
CC(CO)N1C(=O)[C@@H]2C3C(=O)OCCC/C=C\[C@H]3OC23C=CCN(C(C)(C)C)C(=O)[C@@H]13 (some centres undefined),-0.181,-0.382 (inactive),-0.261 (inactive),-4.03 (inactive),0.727 (inactive),-0.0192 (inactive),0.855 (inactive),0.956 (inactive),-0.178,0.801,0.453 (inactive),-0.0516,0.67,-4.72 (inactive),-0.423 (inactive),-1.21 (inactive)
COC(=O)[C@@]1(CCS(=O)(=O)c2ccccc2)N=C(c2ccc(OCCCO)cc2)O[C@H]1c1ccccc1CN=[N+]=[N-],-0.882,1.38 (inactive),-3.13 (inactive),0.484 (inactive),0.92 (inactive),0.642 (inactive),0.163 (inactive),-0.154 (inactive),-2.55,0.316,1.24 (inactive),0.769,-2.07,-0.977 (inactive),-0.395 (inactive),-0.74 (inactive)
CN(C)CCCCCCNC(=O)[C@H]1C[C@H]2C(=O)N[C@@H](CCCCN)C(=O)N2[C@H]1c1cccc(OCCO)c1,-0.0616,-1.69 (inactive),-0.0889 (inactive),-0.692 (inactive),0.0346 (inactive),-0.533 (inactive),0.422 (inactive),-0.02 (inactive),-0.614,2.02,0.867 (inactive),0.727,1.05,-2.01 (inactive),-0.198 (inactive),-0.0886 (inactive)
C=CCN1C(=O)[C@]2(O[C@H](CCn3cc([C@H](O)c4ccccc4)nn3)[C@@H]([Si](C)(C)c3ccc(OC)cc3)[C@@H]2C)c2ccccc21,-1.25,-0.242 (inactive),-1.68 (inactive),-0.591 (inactive),1.29 (inactive),0.507 (inactive),0.617 (inactive),0.169 (inactive),-1.69,-0.104,0.507 (inactive),-0.579,-1.69,-5.68 (inactive),-0.831 (inactive),-0.475 (inactive)
COc1ccc(C#Cc2ccc3c(c2)[C@]2(C(=O)N3)[C@H](C(=O)Nc3nc4ccccc4s3)[C@H]3C(=O)O[C@H](c4ccccc4)[C@H](c4ccccc4)N3[C@@H]2c2ccc(O)cc2)cc1,1.2,0.0338 (inactive),0.283 (inactive),-2.08 (inactive),0.145 (inactive),1.15 (inactive),0.237 (inactive),-0.0528 (inactive),0.338,0.065,0.0642 (inactive),0.73,-0.435,-0.717 (inactive),-0.0599 (inactive),-0.17 (inactive)
COC(=O)[C@H](Cc1ccccc1)N1CC2=C[C@@H](C3CC3)n3c(=O)n(C)c(=O)n3[C@H]2[C@@H]1[C@@H](O)Cc1ccccc1,-0.0568,-1.18 (inactive),-1.07 (inactive),-0.174 (inactive),0.0937 (inactive),-0.143 (inactive),-0.172 (inactive),-0.228 (inactive),0.358,-0.142,0.475 (inactive),0.259,-0.863,-7.37 (inactive),0.183 (inactive),1.5 (inactive)
[N-]=[N+]=NCc1ccccc1[C@@H]1OC(c2ccc(OCCCO)cc2)=N[C@]1(Cc1ccccc1)C(N)=O,0.854,-2.19 (inactive),-0.422 (inactive),-0.717 (inactive),0.177 (inactive),0.895 (inactive),0.671 (inactive),-0.492 (inactive),-0.0348,0.319,0.906 (inactive),0.689,-2.13,-3.49 (inactive),-0.395 (inactive),-0.0798 (inactive)
CCCC[C@@H]1C[C@H]1[C@@H](NC(=O)C(C)(C)C)c1ccc(C(F)(F)F)cc1,-0.549,0.594 (inactive),-0.858 (inactive),-3.55 (inactive),3.07 (inactive),1.17 (inactive),-0.483 (inactive),-0.631 (inactive),2.01,0.0256,0.503 (inactive),0.414,-0.948,1.43 (inactive),-0.109 (inactive),-0.236 (inactive)
